Measured values from PubChem BioAssay AID1985 (Southern Research Specialized Biocontainment Screening …, 2009).
Hit rate of the full screen: of about 2,300 compounds, about 1,000 (43%) were called active. So high a share suggests a set chosen from earlier hits. Some of the results follow. Results with a measured potency or affinity are listed apart. A number with no mark means an inactive call. How the calls were made is not given here.

experiment: PhoP regulon inhibitor project modified counter assay, GFP fluorescence readout, dose response (AID 1985); details: S. Typhi, 4 h; series mostly up to 150 µM; inhibition: at the top concentration

Going from `Cc1ccc(NC(=O)CN(C)C(=O)Cn2ccsc2=N)cc1` to `Cc1ccc(C)c(OCC(=O)Nc2cccc(C(=O)O)c2)c1C`, the “inhibition” value rises from 9.59% to 26.7%.

First: CC(C)NC(=O)c1cc(-c2ccc(Br)cc2)on1
Second: CC(=O)Nc1cc(-c2ccc(Cl)cc2)[nH]n1
The “inhibition” value of the first is higher: 2.62% for the first, -11.4% for the second.

Going from `Cc1ccccc1-c1ncc(CN2CCN(C3CCCC3)C(CCO)C2)cn1` (stereo not given) to `CCC(=O)N1CCc2cc(S(=O)(=O)NCCCN3CCN(Cc4ccccc4)CC3)ccc21`, the “inhibition” value falls from 9.03% to -4.18%.

Compared with `Nc1nc2n(n1)C(c1ccco1)CC(c1ccc(Cl)c(Cl)c1)N2` (stereo not given), `CC(C)(C)c1nc(SCC(=O)NCc2ccco2)c2ccccc2n1` is higher in “inhibition” value: -11.5% for the first, -7.41% for the second.

Compared with `O=C(NC(=C(Cl)Cl)S(=O)(=O)c1ccc(Cl)cc1)c1ccccc1`, `Cc1cc(C)c[n+](CC(=O)c2ccc(NC(=O)c3ccccc3)cc2)c1` is higher in “inhibition” value: -3.98% for the first, 15% for the second.

First: COc1ccc(NS(=O)(=O)c2cccc(NC(=O)c3ccccn3)c2)cc1
Second: COc1ccc(N(C(=O)c2cccnc2)S(=O)(=O)c2cccc([N+](=O)[O-])c2)cc1
The “inhibition” value of the first is higher: 1.48% for the first, -6.79% for the second.

Going from `CCN(CC)CCNC(=O)c1cccc(NC(=O)C(=O)c2cc(Br)ccc2NC(C)=O)c1` to `COc1cc(/C=C(/C#N)C(=O)Nc2ccccc2)c(Br)cc1OCc1ccc(C(=O)O)cc1`, the “inhibition” value falls from 15% to -2.34%.

Going from `CCCCCCCCCCCCC/C=C/[C@@H](O)[C@@H](N)CO` to `CCN(CC)CCCNC(=O)c1c(O)c2c([nH]c1=O)CCCC2`, the “inhibition” value falls from 21.2% to 6.8%.

Going from `COc1ccc(OC)c(S(=O)(=O)N2CCC(C(=O)NCCc3ccc(OC)c(OC)c3)CC2)c1` to `COc1ccc(NC(=O)Cn2c(=O)oc3cc(S(=O)(=O)N4CCCC4)ccc32)c(OC)c1`, the “inhibition” value falls from -3.61% to -6.13%.

Going from `Cc1nnc(SCc2cnc(-c3ccc(C(C)C)cc3)s2)n1C` to `COc1ccc(C(=O)CSc2nnc(-c3cnccn3)n2Cc2ccco2)cc1`, the “inhibition” value falls from 34.8% to -8.62%.

Going from `O=C(C[n+]1cc(-c2ccccc2)n2c1CCC2)c1cccs1` to `O=C(Nc1ccc2c(c1)nc1n2CCN(Cc2ccccc2)C1)c1cccs1`, the “inhibition” value falls from 18.7% to -10.1%.

First: Cc1ccc(-n2c(Cc3noc4ccccc34)n[nH]c2=S)cc1
Second: c1ccn(-c2ccc(-c3ccn[nH]3)cc2)c1
The “inhibition” value of the first is higher: 2.98% for the first, 2.06% for the second.

First: CCc1nnc(NS(=O)(=O)c2ccc(NC(=S)NC(=O)/C=C/c3ccc([N+](=O)[O-])cc3)cc2)s1
Second: CC(=O)c1ccc(NC(=S)NC(NC(=O)c2ccco2)C(Cl)(Cl)Cl)cc1 (stereo not given)
The “inhibition” value of the first is lower: -7.82% for the first, 26.9% for the second.

Compared with `CCSc1nc(C)cc(C)c1S(=O)(=O)c1ccccc1C`, `Cc1cc(C)c(CSc2ncnc3nc[nH]c23)c(C)c1` is lower in “inhibition” value: -0.26% for the first, -13.6% for the second.

First: O=c1ccn(CCc2c[nH]c3ccccc23)c2c1CCCC2
Second: Cc1c(-c2ccccc2)[n+](=O)c2c(n1[O-])CCCC2
The “inhibition” value of the first is lower: -12.7% for the first, 7.37% for the second.

Going from `Cc1[nH]c2ccccc2c1/C=C/c1nc2ccccc2c(=O)[nH]1` to `O=c1c2ccccc2nc2n1CCc1c-2[nH]c2ccccc12`, the “inhibition” value falls from 15.8% to -12.2%.

First: Nc1cccc2c(=O)c3ccccc3[nH]c12
Second: Cc1nn(-c2nc3ccccc3[nH]2)c(N)c1-c1ccccc1
The “inhibition” value of the first is higher: 16.4% for the first, 5.82% for the second.

Going from `Cc1ccc2[nH]c(C(=O)O)c(NC(=O)CN3CCN(c4cccc(C)c4C)CC3)c2c1` to `Cn1c(CCN2CCN(c3ccccn3)CC2)nc2cc(NC(=O)COc3ccccc3)ccc21`, the “inhibition” value falls from 36.2% to 16.1%.

Compared with `CC1CCC[C@H](O)CCCCCc2cc(O)cc(O)c2C(=O)O1` (stereo not given in full), `c1cc2c(cc1C1CCCCC1)c1c3n2CCN=C3CCC1` is higher in “inhibition” value: -28.5% for the first, -16.8% for the second.

First: O=C(O)c1ccc(S(=O)(=O)NC2CC2)cc1
Second: COc1ccc(OC)c(C(=O)c2ccc(C(=O)O)cc2)c1
The “inhibition” value of the first is higher: 25% for the first, 13.8% for the second.

Going from `CC1(C)CC(=O)C(C=NCC2CCN(C(=O)Cc3ccccc3)CC2)=C(O)C1` to `COc1cc2c(cc1OC)CN(C(=O)CCCN1C(=O)c3ccccc3C1=O)CC2`, the “inhibition” value rises from 6.03% to 11%.

First: O=C(CSc1ncc(-c2ccc(F)cc2)[nH]1)NCc1ccco1
Second: O=C(CSc1nc2c(c(=O)n1-c1ccc(F)cc1)SCC2)NCc1ccco1
The “inhibition” value of the first is lower: -32.3% for the first, -0.95% for the second.

Going from `COc1ccccc1Nc1nc(NCc2ccco2)c2ccccc2n1` to `c1ccc(CN2CCN(c3nc(NCc4ccco4)c4ccccc4n3)CC2)cc1`, the “inhibition” value falls from 21.9% to 20.6%.

Going from `CC1CCCN(C(=O)Cn2c(=O)oc3cc(S(=O)(=O)N4CCCCC4)ccc32)C1` (stereo not given) to `CCN(C1CCCCC1)S(=O)(=O)c1ccc(OC)c(C)c1`, the “inhibition” value rises from -3.65% to 10.8%.

First: COc1ccc(CSCCN)cc1Cl
Second: CCn1nnnc1SCC(=O)c1cc(Cl)ccc1OC
The “inhibition” value of the first is higher: 5.75% for the first, 4.28% for the second.

Going from `CCCOc1ccc(C2=CSC3=NCCN23)cc1Cl` to `CCNC(=S)Nc1cc(-c2ccc(Cl)cc2)[nH]n1`, the “inhibition” value falls from 10.9% to -1.85%.

First: O=C(NCc1ccco1)c1ccc2c(c1)N(Cc1ccccc1)CCS2
Second: COC(=O)c1cn(C(=O)c2ccco2)c2ccccc12
The “inhibition” value of the first is lower: -17.1% for the first, -16% for the second.

Compared with `O=C1N/C(=C/c2ccc(N3CCOCC3)cc2)C(=O)N1Cc1ccc(F)cc1`, `COc1ccc(C(=O)Oc2cc(C(=S)N3CCOCC3)ccc2OC)cc1` is higher in “inhibition” value: -4.52% for the first, -4.19% for the second.

Compared with `CCOC(=O)c1c(CSC(=N)N)n(C)c2cc(Br)c(OC(C)=O)cc12`, `CCOC(=O)Cc1[nH]nc2c1C(c1ccoc1)C(C#N)=C(N)O2` (stereo not given) is higher in “inhibition” value: -19% for the first, 24.6% for the second.

Going from `NC1=NC[C@H](Cc2ccc(O)cc2)N1CCc1cccc2ccccc12` to `CC1CCC(C(C)C)C(OC(=O)Cn2c(-c3ccc(Br)cc3)[n+](C)c3ccccc32)C1` (stereo not given), the “inhibition” value rises from -33.5% to -18.7%.

Going from `CC(C)(C)n1nc2c(c1NC(=O)c1ccccc1)CS(=O)(=O)C2` to `Cc1nc2ccc(NC(=O)c3cccc(C(F)(F)F)c3)cc2o1`, the “inhibition” value rises from -6.62% to -0.54%.

First: CC1CCC(C(C)C)C(OC(=O)C[n+]2cc(-c3ccc(Cl)cc3)n3c2CCC3)C1 (stereo not given)
Second: N#CC(C(=O)C12CC3CC(CC(C3)C1)C2)c1nc2ccccc2[nH]1 (stereo not given)
The “inhibition” value of the first is higher: 35.1% for the first, -23.9% for the second.

Compared with `Cc1ccc(NC2=C(Cl)C(=O)OC2OC(=O)c2ccco2)c(C)c1` (stereo not given), `COC(=O)c1ccc(OC(=O)c2cccnc2)cc1` is higher in “inhibition” value: 1.58% for the first, 14% for the second.

First: CSC1=NC2(C)CCCCC2C12C=CC(=O)C=C2 (stereo not given)
Second: Cn1cnc2cc(NC(=O)c3cccs3)ccc21
The “inhibition” value of the first is lower: -12.5% for the first, 25.2% for the second.

With `Cc1cc(NC(=O)CSc2nnc(-c3cccnc3)n2N)no1` the “inhibition” value was 16.5%.

With `c1ccc(N2CCN(c3nc4ccccc4[nH]3)CC2)nc1` the “inhibition” value was 23.3% [at 75 µM].
